Experimental data taken from PubChem BioAssay (NCATS).
Inconclusive results are not listed. The list shows a part of the results. Active and inactive are the calls of the source. Calls follow the shape of the dose curve; as a rule, active = well fitted curve in the direction sought with a large enough effect; inconclusive = small, poorly fitted or top-dose-only effect, or another doubt; inactive = no such curve, though single readings can be large; an effect the other way counts as inactive or inconclusive.

How the values were obtained:
[1] = Cell Viability - LYMP2-020 (AID 986); also: potency is read from the fitted curve at half-maximal effect; nearly all actives have a fitted effect of over 55% in size
In short: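 Seed 2500 cells per well and incubate 5 hr at 37 C. Add compounds at a concentration series and incubate 24 hr at 37 C. Add CellTiter-Glo, wait 30 min at RT, read luminescence, and fit a Hill curve for AC50.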

[2] = Cell Viability - LYMP2-022 (AID 987); also: potency is read from the fitted curve at half-maximal effect; nearly all actives have a fitted effect of over 55% in size
In short: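 Cells were seeded at 2500 per well, rested 5 hr at 37 C, and treated with titrated compounds for 24 hr at 37 C. Cellular ATP was then quantified by luciferase luminescence, and AC50 values were derived from Hill-modelled concentration-response curves.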

[3] = Cell Viability - LYMP2-024 (AID 988); also: potency is read from the fitted curve at half-maximal effect; nearly all actives have a fitted effect of over 60% in size
In short: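 qHTS cytotoxicity, human lymphoblastoid line, complete medium; 24 h cpd treatment, 37 C; CellTiter-Glo ATP luminescence readout; tetraoctylammonium bromide positive control; AC50 via Hill fit.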

[4] = Cell Viability - LYMP2-026 (AID 989); also: potency is read from the fitted curve at half-maximal effect; nearly all actives have a fitted effect of over 50% in size
In short: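 Cells are seeded at 2500 per well and held 5 hr at 37 C. Compounds are added in concentration series for 24 hr, then CellTiter-Glo reagent is applied and luminescence read.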

[5] = Cell Viability - LYMP1-002 - Assay at 24 hr (AID 993); also: potency is read from the fitted curve at half-maximal effect
In short: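 Acute toxicity is measured as concentration-dependent loss of cellular ATP in a human lymphoblastoid line (Coriell LYMP1-002) after 24 h treatment in complete medium. ATP is quantified by luciferase luminescence and AC50 derived by Hill modelling.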

[6] = Cell Viability - LYMP1-002 - Assay at 40 hr (AID 994); also: potency is read from the fitted curve at half-maximal effect; nearly all actives have a fitted effect of over 60% in size
In short: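 Cells are plated at 2500 per well and rested 5 hr at 37 C. Compounds are added and incubated 40 hr at 37 C. CellTiter-Glo reagent is added for 30 min at room temperature before luminescence is read.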

[7] = target: ATPase family AAA domain-containing protein 5 (Homo sapiens) (UniProt Q96QE3); assay: HTS assay for small molecules that inhibit ELG1-dependent DNA repair in human embryonic kidney (HEK293T) cells expressing luciferase-tagged ELG1: Hit Confirmation (AID 624248); conditions: HEK293T ELG1-luciferase levels, luminescence; cells co-treated with 5-fluorouridine; also: potency is read from the fitted curve at half-maximal effect; nearly all actives have a fitted effect of over 55% in size
In short: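 Cells (2,000/well) received 5-Fluorouridine plus pin-transferred compound or DMSO and were incubated 16 hr at 37 °C, 5% CO2. Luciferase activity was read by ONE-Glo luminescence after 30 min at room temperature; inhibitors suppress the signal.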

[8] = target: ATPase family AAA domain-containing protein 5 (Homo sapiens) (UniProt Q96QE3); assay: qHTS screen for small molecules that inhibit ELG1-dependent DNA repair in human embryonic kidney (HEK293T) cells expressing luciferase-tagged ELG1: Hit Confirmation using MMS Stimulated ELG1 (AID 624249); conditions: HEK293T luciferase-tagged ELG1 level; also: potency is read from the fitted curve at half-maximal effect; nearly all actives have a fitted effect of over 60% in size
In short: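 Cells carrying luciferase-tagged ELG1 receive compound and DNA-damaging MMS (final concentration 10 µM) roughly five hours after seeding. Sixteen hours on, Amplight detects luciferase, and activity loss marks blocked ELG1 function.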

[9] = qHTS screen for small molecules that inhibit ELG1-dependent DNA repair: Hit Confirmation with MMS Viability (AID 624251); conditions: Cell viability with MMS;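 also: potency is read from the fitted curve at half-maximal effect; viability read 16 h after compound addition; nearly all actives have a fitted effect of over 60% in size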
In short: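 This confirmation step measures survival of ELG1-luciferase reporter HEK293T cells co-treated with test compounds and MMS at a final 10 µM, using CellTiter-Glo after a 16-hour incubation.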

[10] = S16 Schwann cell PMP22 intronic element firefly luciferase assay (AID 624032); also: nearly all actives have a fitted effect of over 30% in size
In short: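 Rat S16 Schwann cells stably carrying a PMP22 intronic element-driven Fluc reporter were seeded overnight, then exposed to compounds for 24 h at 37 °C. Luminescence was normalized to PTC124 (positive control) and DMSO (0% activity).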

[11] = system: DFO2036; assay: qHTS profiling for inhibitors of Plasmodium falciparum proliferation (AID 504749); also: nearly all actives have a fitted effect of over 60% in size; conditions: P. falciparum in erythrocytes, SYBR Green DNA, 72 h; series mostly up to 28.7 µM
In short: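 Quantitative HTS: compounds pinned into medium, infected erythrocytes added (0.3% parasitemia, 2.5% hematocrit), 72 h culture at 37 C under 5% CO2. Saponin/Triton lysis with SYBR Green I, overnight RT, then fluorescence read.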

ATPase family AAA domain-containing protein 5 (Homo sapiens), sequence (Q96QE3 whole entry, looked up, the tested form may be a part): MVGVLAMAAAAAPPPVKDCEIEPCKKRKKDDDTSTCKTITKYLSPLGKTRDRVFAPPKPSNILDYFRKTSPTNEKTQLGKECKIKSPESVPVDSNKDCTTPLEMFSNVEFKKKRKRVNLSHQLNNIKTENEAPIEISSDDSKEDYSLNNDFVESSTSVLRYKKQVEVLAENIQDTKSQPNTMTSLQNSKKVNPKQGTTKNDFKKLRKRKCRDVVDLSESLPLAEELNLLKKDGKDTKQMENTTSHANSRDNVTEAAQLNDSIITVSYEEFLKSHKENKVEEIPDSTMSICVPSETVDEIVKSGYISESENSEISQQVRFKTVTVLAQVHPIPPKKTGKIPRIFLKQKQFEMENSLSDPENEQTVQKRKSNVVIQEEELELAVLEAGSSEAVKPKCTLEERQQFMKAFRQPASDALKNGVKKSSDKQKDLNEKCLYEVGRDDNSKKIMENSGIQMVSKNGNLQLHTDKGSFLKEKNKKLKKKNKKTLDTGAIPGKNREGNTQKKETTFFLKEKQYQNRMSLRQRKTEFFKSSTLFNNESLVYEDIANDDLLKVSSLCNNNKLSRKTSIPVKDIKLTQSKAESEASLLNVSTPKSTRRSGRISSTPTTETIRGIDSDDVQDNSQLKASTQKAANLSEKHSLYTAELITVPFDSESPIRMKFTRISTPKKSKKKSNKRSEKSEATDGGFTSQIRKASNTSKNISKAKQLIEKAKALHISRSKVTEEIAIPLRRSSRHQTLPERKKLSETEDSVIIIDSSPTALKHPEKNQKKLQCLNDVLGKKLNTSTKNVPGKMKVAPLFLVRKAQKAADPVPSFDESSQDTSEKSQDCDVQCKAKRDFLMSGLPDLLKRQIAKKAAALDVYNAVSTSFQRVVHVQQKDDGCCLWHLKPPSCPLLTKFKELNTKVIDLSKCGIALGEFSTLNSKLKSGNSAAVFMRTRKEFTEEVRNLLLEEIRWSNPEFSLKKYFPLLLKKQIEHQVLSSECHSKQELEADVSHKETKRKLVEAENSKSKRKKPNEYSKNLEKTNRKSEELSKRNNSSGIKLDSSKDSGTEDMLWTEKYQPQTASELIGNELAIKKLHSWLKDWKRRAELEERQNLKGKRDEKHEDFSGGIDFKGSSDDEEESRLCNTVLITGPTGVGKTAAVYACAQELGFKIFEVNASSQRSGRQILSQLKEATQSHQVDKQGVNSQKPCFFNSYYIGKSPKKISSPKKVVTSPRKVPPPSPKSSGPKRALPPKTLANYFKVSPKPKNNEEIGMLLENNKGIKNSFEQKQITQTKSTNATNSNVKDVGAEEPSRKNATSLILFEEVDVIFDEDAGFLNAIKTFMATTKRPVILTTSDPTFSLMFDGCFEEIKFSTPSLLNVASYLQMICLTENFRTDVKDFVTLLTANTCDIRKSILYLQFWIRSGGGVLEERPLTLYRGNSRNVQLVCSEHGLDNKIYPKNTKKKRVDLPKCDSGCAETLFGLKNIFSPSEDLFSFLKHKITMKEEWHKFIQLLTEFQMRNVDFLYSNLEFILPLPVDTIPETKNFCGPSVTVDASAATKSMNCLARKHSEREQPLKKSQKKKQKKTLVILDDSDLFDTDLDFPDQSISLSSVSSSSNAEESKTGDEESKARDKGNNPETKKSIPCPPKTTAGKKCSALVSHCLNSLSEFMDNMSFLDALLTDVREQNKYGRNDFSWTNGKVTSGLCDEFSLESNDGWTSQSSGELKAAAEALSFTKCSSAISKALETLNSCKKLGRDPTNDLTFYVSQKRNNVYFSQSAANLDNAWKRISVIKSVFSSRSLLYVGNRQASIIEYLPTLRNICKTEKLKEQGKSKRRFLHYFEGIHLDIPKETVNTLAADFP

For `O=C1C(Cl)=C(Cl)C(=O)C(Cl)=C1Cl`, the Potency [1] was 12.6 µM (active), the Potency [2] was 15.8 µM (active) and the Potency [3] was 10 µM (active). For the same compound, the Potency [4] was 25.1 µM (active), the Potency [5] was 39.8 µM (active) and the Potency [6] was 39.8 µM (active).
With `C[C@@]12CC[C@H]3[C@@H](CC[C@]4(O)C[C@H](O)CC[C@@]34C=O)[C@]1(O)CC[C@@H]2C1=CC(=O)OC1` the Potency [7] was 1.07 µM (active), the Potency [8] was 756 nM (active) and the Potency [9] was 1.07 µM (active).
In the case of `CC([C@H](O)c1ccccc1)N(C)C` (stereo partly specified), the Potency [10] is reported as “inactive” and the Potency [11] is reported as “inactive”.
